Assays:
Assay in all cases: log2 ratio of Biotin-Ahx-Ub-VS probe labelling (fragment/DMSO); higher = less target engagement (more negative = stronger competition), active = hit call of the paper (q ≤ 0.05, log2 ratio ≤ -1)
Conditions in all cases: compound concentration: 200 uM; treatment time: 3 h
OTUD6B = target: T1, OTUD6B (UniProt Q8N6M0)
T1 sequence (whole entry): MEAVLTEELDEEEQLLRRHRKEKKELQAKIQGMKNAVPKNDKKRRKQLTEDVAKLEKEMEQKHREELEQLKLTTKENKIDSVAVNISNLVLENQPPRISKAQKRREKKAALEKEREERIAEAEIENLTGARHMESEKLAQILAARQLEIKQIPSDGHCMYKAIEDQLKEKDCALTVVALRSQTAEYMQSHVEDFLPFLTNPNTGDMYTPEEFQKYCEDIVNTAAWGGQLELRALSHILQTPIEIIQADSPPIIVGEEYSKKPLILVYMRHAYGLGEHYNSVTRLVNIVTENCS
Summary of the method: (§1)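 Labelling with Biotin-Ahx-Ub-VS (0.5 µM final, 1 h) followed a 3 h triplicate treatment of HEK293T lysate (495 µg per sample, Tris/CHAPS/IGEPAL buffer with protease inhibitors) with fragment at 200 µM or vehicle. Labelled DUBs were NeutrAvidin-enriched, digested with LysC and trypsin, and run by diaPASEF LC-MS/MS. The values, average log2 fragment/vehicle ratios by unpaired t-test, come from global-median-normalised Spectronaut label-free quantities. Proteins with ≥2 unique peptides were used.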

OTUD7B = target: T2, OTUD7B (UniProt Q6GQQ9)
T2 sequence (whole entry): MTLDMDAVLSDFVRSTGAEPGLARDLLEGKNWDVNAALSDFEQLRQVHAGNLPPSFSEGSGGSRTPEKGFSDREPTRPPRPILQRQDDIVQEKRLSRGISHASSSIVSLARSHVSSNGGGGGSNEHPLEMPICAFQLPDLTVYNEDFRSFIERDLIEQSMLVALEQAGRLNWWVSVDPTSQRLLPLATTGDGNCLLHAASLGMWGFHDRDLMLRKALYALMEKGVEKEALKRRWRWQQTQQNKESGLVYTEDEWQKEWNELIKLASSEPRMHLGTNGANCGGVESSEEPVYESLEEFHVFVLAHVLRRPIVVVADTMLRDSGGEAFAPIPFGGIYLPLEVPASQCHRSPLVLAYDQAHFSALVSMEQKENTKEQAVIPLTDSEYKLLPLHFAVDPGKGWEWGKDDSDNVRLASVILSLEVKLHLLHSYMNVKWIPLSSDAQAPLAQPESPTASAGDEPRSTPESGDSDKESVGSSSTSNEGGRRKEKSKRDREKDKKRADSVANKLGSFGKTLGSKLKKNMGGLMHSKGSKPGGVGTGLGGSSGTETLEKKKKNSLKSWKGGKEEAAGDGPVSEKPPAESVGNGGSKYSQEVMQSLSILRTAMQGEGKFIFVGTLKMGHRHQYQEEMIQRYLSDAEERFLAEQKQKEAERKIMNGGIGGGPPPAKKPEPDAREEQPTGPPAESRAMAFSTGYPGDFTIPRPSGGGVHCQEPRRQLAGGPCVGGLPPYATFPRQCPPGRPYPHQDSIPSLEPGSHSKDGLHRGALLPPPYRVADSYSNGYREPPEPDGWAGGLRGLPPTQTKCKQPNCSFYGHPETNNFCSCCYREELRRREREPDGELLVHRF
Summary of the method: as §1

PRPF8 = PRPF8 (UniProt Q6P2Q9)
Summary of the method: as §1

PSMD7 = target: T3, PSMD7 (UniProt P51665)
T3 sequence (whole entry): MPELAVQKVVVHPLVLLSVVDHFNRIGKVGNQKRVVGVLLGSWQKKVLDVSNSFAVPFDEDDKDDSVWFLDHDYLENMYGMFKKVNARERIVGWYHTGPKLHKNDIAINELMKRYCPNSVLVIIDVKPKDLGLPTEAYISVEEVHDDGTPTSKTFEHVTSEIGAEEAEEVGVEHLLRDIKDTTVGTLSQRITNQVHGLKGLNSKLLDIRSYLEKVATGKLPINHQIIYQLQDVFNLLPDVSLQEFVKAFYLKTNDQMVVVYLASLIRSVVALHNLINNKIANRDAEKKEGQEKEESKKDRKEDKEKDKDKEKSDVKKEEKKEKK
Summary of the method: as §1

UCHL1 = UCHL1 (UniProt P09936)
Summary of the method: as §1

UCHL3 = target: T4, UCHL3 (UniProt P15374)
T4 sequence (whole entry): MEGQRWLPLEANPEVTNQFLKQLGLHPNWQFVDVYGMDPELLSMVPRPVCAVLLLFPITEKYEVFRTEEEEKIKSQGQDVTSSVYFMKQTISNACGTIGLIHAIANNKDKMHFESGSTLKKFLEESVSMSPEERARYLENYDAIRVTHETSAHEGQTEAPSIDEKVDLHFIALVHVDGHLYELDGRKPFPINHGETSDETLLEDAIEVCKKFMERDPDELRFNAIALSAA
Summary of the method: as §1

UCHL5 = target: T5, UCHL5 (UniProt Q9Y5K5)
T5 sequence (whole entry): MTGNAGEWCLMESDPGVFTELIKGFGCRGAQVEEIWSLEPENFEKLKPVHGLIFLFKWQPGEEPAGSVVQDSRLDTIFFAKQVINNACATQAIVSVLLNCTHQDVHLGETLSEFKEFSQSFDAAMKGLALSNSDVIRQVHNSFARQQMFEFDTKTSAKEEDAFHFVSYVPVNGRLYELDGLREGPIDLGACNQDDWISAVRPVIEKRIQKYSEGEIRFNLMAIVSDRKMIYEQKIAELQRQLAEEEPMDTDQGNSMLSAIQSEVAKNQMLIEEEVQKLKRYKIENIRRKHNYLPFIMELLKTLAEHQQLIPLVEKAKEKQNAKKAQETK
Summary of the method: as §1

USP10 = USP10 (UniProt Q14694)
Summary of the method: as §1

USP15 = target: T6, USP15 (UniProt Q9Y4E8)
T6 sequence (whole entry): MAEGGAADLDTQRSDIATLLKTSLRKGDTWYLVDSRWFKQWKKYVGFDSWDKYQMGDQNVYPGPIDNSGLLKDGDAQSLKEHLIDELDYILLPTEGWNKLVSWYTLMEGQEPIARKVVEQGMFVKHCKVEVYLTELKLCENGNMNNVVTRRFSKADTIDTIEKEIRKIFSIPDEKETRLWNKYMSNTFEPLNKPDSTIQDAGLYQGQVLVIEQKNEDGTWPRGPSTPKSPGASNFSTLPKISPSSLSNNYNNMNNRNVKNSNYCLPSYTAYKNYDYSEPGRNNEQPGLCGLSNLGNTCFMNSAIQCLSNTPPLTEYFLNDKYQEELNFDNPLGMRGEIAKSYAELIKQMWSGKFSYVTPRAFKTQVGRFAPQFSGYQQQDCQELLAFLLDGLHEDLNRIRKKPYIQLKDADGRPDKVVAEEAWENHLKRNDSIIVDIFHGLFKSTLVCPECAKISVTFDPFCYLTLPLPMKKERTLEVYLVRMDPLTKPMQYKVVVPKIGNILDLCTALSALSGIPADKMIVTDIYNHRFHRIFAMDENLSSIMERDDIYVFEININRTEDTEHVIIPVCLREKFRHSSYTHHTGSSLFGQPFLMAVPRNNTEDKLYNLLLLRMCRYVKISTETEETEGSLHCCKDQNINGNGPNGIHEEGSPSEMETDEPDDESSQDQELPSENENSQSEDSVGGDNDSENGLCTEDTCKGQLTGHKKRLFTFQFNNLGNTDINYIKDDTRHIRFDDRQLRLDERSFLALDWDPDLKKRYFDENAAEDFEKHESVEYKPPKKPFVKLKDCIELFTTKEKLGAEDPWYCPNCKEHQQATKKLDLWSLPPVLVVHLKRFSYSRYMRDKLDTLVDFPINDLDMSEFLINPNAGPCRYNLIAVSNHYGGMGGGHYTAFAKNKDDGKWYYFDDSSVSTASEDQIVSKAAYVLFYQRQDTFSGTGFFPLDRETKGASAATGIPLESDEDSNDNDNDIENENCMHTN
Summary of the method: as §1

Measured: log2 ratio of Biotin-Ahx-Ub-VS probe labelling

Chain of UCHL1 (P09936 whole entry, looked up): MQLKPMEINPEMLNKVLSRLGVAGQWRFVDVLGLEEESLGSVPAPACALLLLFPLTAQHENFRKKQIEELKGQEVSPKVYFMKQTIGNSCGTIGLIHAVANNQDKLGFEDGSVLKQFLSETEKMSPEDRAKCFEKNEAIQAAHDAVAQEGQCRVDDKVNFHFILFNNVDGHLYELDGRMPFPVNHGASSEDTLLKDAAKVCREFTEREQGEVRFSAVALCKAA
Chain of USP10 (Q14694 whole entry): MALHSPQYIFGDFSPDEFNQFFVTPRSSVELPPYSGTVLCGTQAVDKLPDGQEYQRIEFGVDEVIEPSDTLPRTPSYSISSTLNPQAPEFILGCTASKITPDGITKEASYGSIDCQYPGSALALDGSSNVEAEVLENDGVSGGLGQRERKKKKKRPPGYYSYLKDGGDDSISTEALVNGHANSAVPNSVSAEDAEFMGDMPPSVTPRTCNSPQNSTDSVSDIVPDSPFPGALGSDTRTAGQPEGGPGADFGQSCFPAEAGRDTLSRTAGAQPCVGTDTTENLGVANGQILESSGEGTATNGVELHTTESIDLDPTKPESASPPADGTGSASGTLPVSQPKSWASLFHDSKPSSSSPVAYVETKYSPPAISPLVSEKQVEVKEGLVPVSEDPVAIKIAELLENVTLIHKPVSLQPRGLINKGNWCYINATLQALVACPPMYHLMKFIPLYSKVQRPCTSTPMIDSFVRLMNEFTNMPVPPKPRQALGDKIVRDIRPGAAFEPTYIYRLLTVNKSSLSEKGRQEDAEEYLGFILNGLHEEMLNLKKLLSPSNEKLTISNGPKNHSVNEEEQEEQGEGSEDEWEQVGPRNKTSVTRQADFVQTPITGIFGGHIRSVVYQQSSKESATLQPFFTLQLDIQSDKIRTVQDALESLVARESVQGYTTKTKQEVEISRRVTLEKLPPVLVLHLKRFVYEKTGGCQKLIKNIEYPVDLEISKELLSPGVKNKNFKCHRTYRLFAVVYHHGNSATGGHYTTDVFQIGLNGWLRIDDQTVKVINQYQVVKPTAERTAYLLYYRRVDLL

Cc1n[nH]c(=O)c2c(NC(=O)CCl)oc(C)c12
inactive: OTUD6B 0.111 | OTUD7B -0.365 | PRPF8 0.175 | PSMD7 0.0225 | UCHL1 -0.344 | UCHL3 0.303 | UCHL5 -0.0452 | USP10 -0.0909 | USP15 -0.014

— the supplement of paper PMC11732987, “Enantioselective OTUD7B fragment discovery through chemoproteomics screening and high-throughput optimisation” (Communications Chemistry, 2025)
